# Source: the supplement of paper PMC13380429
# Experiments:
# [1] = system: Vero E6 infected with SARS-CoV-2; experiment: morphology score (similarity to uninfected cells); higher = more like uninfected cells; settings: 24 h
# [2] = system: Vero E6 infected with SARS-CoV-2; experiment: SARS-CoV-2 infection rate relative to infected DMSO; higher = more infection, active = 60 or less; settings: 24 h
Compound,morphology score [1],SARS-CoV-2 infection rate [2]
Clc1ccccc1CN1CCc2sccc2C1 [ticlopidine] (10 µM),0.199,92.5% (inactive)
CCC(C)(C)c1ccc(CC(C)CN2C[C@@H](C)O[C@@H](C)C2)cc1 (stereo not given in full) [amorolfine] (10 µM),0.198,93% (inactive)
Cc1cc(-n2c(=O)[nH]c(=O)n(C)c2=O)ccc1Oc1ccc(SC(F)(F)F)cc1 [toltrazuril] (10 µM),0.184,107% (inactive)
N#Cc1c(Oc2ccc(F)c(NC(=O)Cc3cccc(C(F)(F)F)c3)c2)ccc2nc(NC(=O)C3CC3)sc12 (10 µM),-0.304,108% (inactive)
CCCCc1ccc(NS(=O)(=O)c2ccc(F)cc2)cc1 (10 µM),0.122,102% (inactive)
CN(CCOc1ccc(NS(C)(=O)=O)cc1)CCc1ccc(NS(C)(=O)=O)cc1 [dofetilide] (10 µM),0.059,112% (inactive)
O=C1CN(/N=C/c2ccc(-c3ccc([N+](=O)[O-])cc3)o2)C(=O)N1 [dantrolene] (10 µM),0.0672,110% (inactive)
CCOC(=O)Nc1ccc(NCc2c(C)cc(C)cc2C)cc1N (10 µM),-0.0161,108% (inactive)
OCCN1CCN(CCCN2c3ccccc3C=Cc3ccccc32)CC1 [opipramol] (10 µM),0.237,102% (inactive)
NC(=O)[C@H]1CCS[C@@H]2C[C@]3(CCCN3C(=O)Cc3ccc(NC(=O)COc4ccc(Cl)cc4Cl)cc3)C(=O)N12 (10 µM),-0.263,111% (inactive)
COc1cc(Br)c(Nc2nc(-c3c(C)nc4ncccn34)cs2)c(Br)c1 (10 µM),-0.31,114% (inactive)
O=C1C2C=Nc3ccccc3C2=NN1c1ccc(Cl)cc1 (stereo not given) (10 µM),-0.264,120% (inactive)
C#CCN(C)Cc1ccccc1 [pargyline] (10 µM),0.0803,108% (inactive)
CCc1nn(CCCN2CCN(c3cccc(Cl)c3)CC2)c(=O)n1CCOc1ccccc1 [nefazodone] (10 µM),0.0652,106% (inactive)
OCc1ccccc1O [salicyl-alcohol] (10 µM),-0.0183,106% (inactive)
C[C@]12CC[C@@H]3c4ccc(OC(=O)c5ccccc5)cc4CC[C@H]3[C@@H]1CC[C@@H]2O [estradiol-benzoate] (10 µM),-0.19,111% (inactive)
O=C1OC(c2ccc(O)cc2)(c2ccc(O)cc2)c2ccccc21 [phenolphthalein] (10 µM),0.0414,110% (inactive)
CCOC(=O)N1CSC[C@H]1C(=O)O [telmesteine] (10 µM),0.00511,99.5% (inactive)
Oc1ccc(O)cc1 [hydroquinone] (10 µM),0.00582,108% (inactive)
CCOc1nc2c(N)ncnc2n1CC (10 µM),0.236,88% (inactive)

Compound,morphology score [1],SARS-CoV-2 infection rate [2]
NC(=O)c1nc(F)cnc1O [Favipiravir] (10 µM),0.0924,108% (inactive)
COc1cc2ncnc(Nc3cccc(Cl)c3)c2cc1OC [tyrphostin-AG-1478] (10 µM),-0.318,118% (inactive)
CC1(C)C[C@@H]1C(=O)N/C(=C\CCCCSC[C@H](N)C(=O)O)C(=O)O [Cilastatin Sodium] (10 µM),0.215,88.5% (inactive)
CC1(C)S[C@@H]2[C@H](NC(=O)[C@H](C(=O)O)c3ccsc3)C(=O)N2[C@H]1C(=O)O [ticarcillin] (10 µM),-0.0272,97.5% (inactive)
O[C@@H]1CCCC[C@H]1N1CCC(c2ccccc2)CC1 (racemic) [vesamicol] (10 µM),0.23,98.5% (inactive)
CCc1ccc(C2=CC(C)(C)Sc3ccc(C#Cc4ccc(C(=O)O)cc4)cc32)cc1 (10 µM),-0.0119,111% (inactive)
CCOC(=O)[C@H](CCc1ccccc1)N[C@@H](C)C(=O)N(CC(=O)O)C1Cc2ccccc2C1 [delapril] (10 µM),-0.0271,108% (inactive)
CC(C)NC(=O)N1CC[C@H](NC2=Nc3cc(F)ccc3N(CC(F)F)c3ccc(Cl)cc32)C1 (0.833333 µM),0.0642,89% (inactive)
CC[C@H]1CN2CCc3cc(OC)c(OC)cc3[C@@H]2C[C@@H]1C[C@H]1NCCc2cc(OC)c(OC)cc21 [emetine] (0.833333 µM),-0.193,108% (inactive)
Oc1nc(-c2ccc(C(F)(F)F)cc2)nc2c1CSCC2 (0.833333 µM),0.149,94% (inactive)
CC(NC(=O)c1ccccc1/N=C/c1c(O)ccc2ccccc12)c1ccccc1 (stereo not given) [sirtinol] (10 µM),0.0701,99% (inactive)
O=C(/C=C/C=C/c1ccc2c(c1)OCO2)N1CCCCC1 [piperine] (10 µM),0.0346,97.5% (inactive)
C[C@]12C=CC(=O)C=C1CC[C@@H]1[C@@H]2[C@@H](O)C[C@@]2(C)[C@H]1CC[C@]2(O)C(=O)COP(=O)(O)O [prednisolone-sodium-phosphate] (10 µM),-0.0179,93.5% (inactive)
CCN(CC)CCNc1ccc(CO)c2sc3ccccc3c(=O)c12 [hycanthone] (0.833333 µM),0.244,82% (inactive)
CN(C)[C@@H]1C(O)=C(C(N)=O)C(=O)[C@@]2(O)C(O)=C3C(=O)c4c(O)cccc4[C@@](C)(O)[C@H]3C[C@@H]12 [tetracycline] (10 µM),0.157,100% (inactive)
NCCCC[C@@H]1NC(=O)[C@@H](Cc2c[nH]c3ccccc23)NC(=O)[C@H](c2ccccc2)NC(=O)[C@@H]2C[C@@H](OC(=O)NCCN)CN2C(=O)[C@H](Cc2ccccc2)NC(=O)[C@H](Cc2ccc(OCc3ccccc3)cc2)NC1=O [pasireotide] (10 µM),-0.0469,104% (inactive)
NC(=O)c1ccc[n+]([C@@H]2O[C@H](COP(=O)([O-])OP(=O)(O)OC[C@H]3O[C@@H](n4cnc5c(N)ncnc54)[C@H](O)[C@@H]3O)[C@@H](O)[C@H]2O)c1 [nadide] (10 µM),-0.0496,94% (inactive)
CC(C)OC(=O)C(C)(C)Oc1ccc(C(=O)c2ccc(Cl)cc2)cc1 [fenofibrate] (10 µM),0.0415,101% (inactive)
Cc1c(F)cc(C(=O)NC2CC2)cc1-c1c(F)cn2c(C(C)(C)C)nnc2c1F (10 µM),-0.202,108% (inactive)
O=C(CC(c1ccccc1)c1ccccc1)N1CCN(C(c2ccccc2)c2ccccc2)CC1 (10 µM),0.0825,102% (inactive)

Compound,morphology score [1],SARS-CoV-2 infection rate [2]
CNCCCC1(c2ccccc2)OC(C)(C)c2ccccc21 (stereo not given) [talopram] (10 µM),-0.07,111% (inactive)
COc1cc(/C=C/C(=O)N2CCN(CC(=O)N3CCCC3)CC2)cc(OC)c1OC [cinepazide] (10 µM),-0.015,108% (inactive)
N[C@]1(C(=O)O)CC[C@@H](C(=O)O)C1 (10 µM),0.188,82% (inactive)
N=C1CCCN1Cc1[nH]c(=O)[nH]c(=O)c1Cl [tipiracil] (10 µM),-0.0802,106% (inactive)
C=C(C)CN1CC[C@]23c4c5ccc(O)c4O[C@H]2c2[nH]c4ccccc4c2C[C@@]3(O)C1C5 (10 µM),0.0617,108% (inactive)
CNC(=O)ON(C(C)=O)C(=O)NC [caracemide] (10 µM),0.0974,104% (inactive)
Cn1c(=O)c2c(ncn2CCO)n(C)c1=O [etofylline] (10 µM),0.0956,104% (inactive)
CCCCNc1ncc2c(-c3ccc(CN4CCN(C)CC4)cc3)cn([C@H]3CC[C@H](O)CC3)c2n1 (10 µM),-0.164,119% (inactive)
O=C1C=CC(=O)C2=C1C1c3ccccc3C2c2ccccc21 (10 µM),0.00761,102% (inactive)
CC(=O)N1CCC(C(=O)N(CCCN2CCC(Cc3ccc(C(N)=O)cc3)CC2)c2ccc(C)c(Cl)c2)CC1 (10 µM),0.0284,107% (inactive)
O=C(O)CCc1c[nH]c2ccccc12 (10 µM),0.0821,104% (inactive)
CC(C)(Oc1ccc(CCNC(=O)c2ccc(Cl)cc2)cc1)C(=O)O [bezafibrate] (10 µM),0.0236,104% (inactive)
COCCOc1ccc2c(c1)ncn2-c1ccc2cccc(N3CCC(N)CC3)c2n1 (0.833333 µM),-0.0191,106% (inactive)
FC(F)(F)c1ccc(N2CCNCC2)nc1Cl (10 µM),0.273,89.5% (inactive)
O=C1Nc2ccc(I)cc2C1=Cc1cc(Br)c(O)c(Br)c1 (10 µM),0.384,98.5% (inactive)
C[C@H](N[C@@H](CCc1ccccc1)C(=O)O)C(=O)N1Cc2ccccc2C[C@H]1C(=O)O [quinaprilat] (10 µM),0.0914,106% (inactive)
C[C@H]1C[C@H]2[C@@H]3CCC4=CC(=O)C=C[C@]4(C)[C@@]3(F)[C@@H](O)C[C@]2(C)[C@@]1(O)C(=O)CO [betamethasone] (10 µM),-0.0234,111% (inactive)
CN[C@@H](C)C(=O)N[C@H]1CCCC[C@H]2CC[C@@H](C(=O)N[C@@H](c3ccccc3)c3cn(CCCCc4ccc(CCCCn5cc([C@@H](NC(=O)[C@@H]6CC[C@@H]7CCCC[C@H](NC(=O)[C@H](C)NC)C(=O)N76)c6ccccc6)nn5)cc4)nn3)N2C1=O (10 µM),0.155,98% (inactive)
CN1CCN(CCCN2c3ccccc3Sc3ccc(S(=O)(=O)N(C)C)cc32)CC1 [thioproperazine] (10 µM),0.251,102% (inactive)
C[C@@H]1CN(c2c(F)c(N)c3c(=O)c(C(=O)O)cn(C4CC4)c3c2F)C[C@H](C)N1 [sparfloxacin] (10 µM),-0.0335,115% (inactive)
